# In the library only some 7.4% were active in any assay of this set; here they are far more common.
# NPC1 promoter act: activates the NPC1 promoter; Potency, µM (titrated, usually from 9.22 µM), for the others: at the top dose activation, actives largely listed as activators; Huh7 NPC1 promoter luciferase reporter, 24 h; actives 2.4% (n = 320,000); note: % of control where 0% means no effect; nearly all actives have a fitted effect of over 60% in size
#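 Compounds in DMSO were transferred onto Huh7 NPC1-luciferase reporter cells pre-incubated 2 h; after 24 h at 37 °C, Amplite reagent was dispensed and luminescence recorded 10 min later.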
# FLuc counter: firefly luciferase modulation, counter-screen for miR-21 project; Potency, µM (series often up to 57.5 µM), inactives show top-dose activity change, negative = inhibition, hits mostly inhibitors; P08659; purified FLuc, Km substrates, luminescence inhibition; AID 588342; actives 6.9% (n = 360,000);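 note: plate controls were vehicle for no effect and reference inhibitor for full effect; nearly all actives have a fitted effect of over 55% in size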
# Target sequence (P08659 whole entry, looked up): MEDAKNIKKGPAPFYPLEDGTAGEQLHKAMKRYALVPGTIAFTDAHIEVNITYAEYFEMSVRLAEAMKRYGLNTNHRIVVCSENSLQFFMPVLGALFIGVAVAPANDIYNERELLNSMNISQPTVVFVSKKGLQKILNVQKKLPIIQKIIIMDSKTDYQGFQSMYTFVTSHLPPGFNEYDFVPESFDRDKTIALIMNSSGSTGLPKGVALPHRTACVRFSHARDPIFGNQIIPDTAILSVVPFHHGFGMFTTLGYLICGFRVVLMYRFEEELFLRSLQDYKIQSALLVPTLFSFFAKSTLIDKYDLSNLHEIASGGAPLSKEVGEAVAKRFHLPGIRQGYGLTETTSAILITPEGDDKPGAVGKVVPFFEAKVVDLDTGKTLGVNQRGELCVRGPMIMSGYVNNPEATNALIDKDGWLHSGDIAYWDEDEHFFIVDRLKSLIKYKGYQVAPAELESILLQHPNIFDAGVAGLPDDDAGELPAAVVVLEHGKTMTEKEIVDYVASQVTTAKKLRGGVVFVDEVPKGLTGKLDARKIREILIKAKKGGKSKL
#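 Purified P. pyralis luciferase (10nM final) with 10uM D-luciferin and 10uM ATP (Km levels) in 50mM Tris acetate pH 7.5, 10mM Mg acetate, 0.01% Tween-20, 0.05% BSA; qHTS 6-point titration, ~60 µM downward; luminescence read.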
# SMN2 splice up: increases expression of the SMN2 splice variant. actives 2.8% (n = 210,000). AID 1458. Potency, µM (series often up to 46.1 µM), for inactives: at the highest dose activity change, positive = activation, actives largely listed as activators. HEK293 SMN2-luciferase splicing reporter, luminescence, 30-36 h; note: % of control where 0% means no effect; nearly all actives have a fitted effect of over 55% in size
#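 HEK293 cells carry an SMN2 […]–luciferase reporter in which exon 7 inclusion puts luciferase in frame. Cells were plated 10-12 h before compound addition, then incubated 30-36 h at 37C. ONE-Glo luminescence was read; sodium butyrate at 4.5 mM final served as control.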
# Rab9 prom act: activators of Rab9 promoter | Huh7 Rab9 promoter-luciferase reporter, luminescence, 24 h | Potency, µM (highest dose often 9.22 µM), for inactives: top-dose activation, negative = inhibition, hits mostly activators | actives 2.8% (n = 320,000) | AID 485297; note: % of control where 0% means no effect; nearly all actives have a fitted effect of over 60% in size
#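 Luciferase signal after 10 min detection reagent at ambient indicates Rab9 promoter upregulation; stably transfected Huh7 cells were treated 24 h with compound in DMSO at 37 °C, 5% CO2.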
# Luc counter: counter-screen: inhibitors of Kinase-Glo firefly luciferase; Kinase-Glo luciferase, ATP luminescence, 8 min; Q27757; Potency, µM (series often up to 38.3 µM), without a hit: top-dose activity change, negative = inhibition, hits mostly inhibitors; actives 0.28% (n = 200,000); note: % is set by controls: 0 for no effect and ±100 for the full control effect; nearly all actives have a fitted effect of over 60% in size
#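 Recombinant Kinase-Glo luciferase, 10 uM ATP (linear range), luciferin; imidazole pH 7.2 / KCl / MgCl2 / Tween / BSA buffer; 8 min RT; luminescence.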
# ELG1 genotox: induces genotoxicity in HEK293T cells with luciferase-tagged ELG1; HEK293T ELG1-luciferase reporter, luminescence, 16 h; Potency, µM (top dose mostly 46 µM), for the others: at the highest dose activity change, positive = activation, hits mostly activators; actives 1.3% (n = 330,000); AID 504466; note: % of control where 0% means no effect; nearly all actives have a fitted effect of over 60% in size
#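 Cells (2,000/well) expressing the ELG1-luciferase fusion are dosed by pin tool and kept 16 hr at 37 °C, 5% CO2. Signal comes from ONE-Glo luciferase reagent after 30 min at room temperature.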
# * marks the source's active call; other numbers are inactive results; u = inconclusive; x = no result shown; [ ] = remark or other dose. Calls come from the whole dose curve; as a rule, active = well fitted curve in the direction sought with a large enough effect; inconclusive = small, poorly fitted or top-dose-only effect, or another doubt; inactive = no such curve, though single readings can be large; an effect the other way counts as inactive or inconclusive. Potency is the fitted concentration of half-maximal effect.
SMILES,NPC1 promoter act,FLuc counter,SMN2 splice up,Rab9 prom act,Luc counter,ELG1 genotox
COc1ccc(CCNC(=O)/C=C/c2ccco2)cc1,2%,-18%,x,19%,x,0%
Cc1ccc(C)c(C(=O)COC(=O)CCN2C(=O)C3C4CCC(C4)C3C2=O)c1 (stereo not drawn),-5%,12µM*,x,2%,x,2%
Cc1ccc(C(=O)Nc2ccc(C(=O)N/N=C/c3ccccn3)cc2)cc1,27%,15µM*,x,u,x,-29%
O=C1NC(=Nc2cccnc2)S/C1=C/c1ccc(F)cc1,-4%,11µM*,x,-6%,x,3%
O=C(Nc1ccc(F)cc1)c1ccc(Br)c(S(=O)(=O)N2CCOCC2)c1,-2%,-8%,x,-12%,x,-3%
CC(=O)c1c(C)oc2c1cc(O)c1ccccc12,0%,-8%,x,7%,x,5%
O=C(COC(=O)C1COc2ccccc2O1)Nc1ccccc1OC(F)F (stereo not drawn),x,x,x,x,x,-1%
CC(=O)CSc1nc2ccc(Nc3nc(N4CCOCC4)nc(N4CCOCC4)n3)cc2s1,0%,0%,25µM*,-7%,0%,-8%
COc1cc(C(=O)NCCOc2ccccc2C)c(Br)c(OC)c1OC,1%,4%,-6%,3%,-3%,-1%
COC(=O)C(C)N1C(=O)S/C(=C\c2cc(C)n(-c3ccccn3)c2C)C1=O (stereo not drawn),2µM*,2.7µM*,-59%,2µM*,11%,1.6µM*
Cc1ccc2c(CC(=O)Nc3cccc(Cl)c3C)coc2c1,x,-3%,-2%,x,x,x
Cc1noc(C)c1COc1ccc(C(=O)NNC(=O)c2ccccc2F)cc1,-26%,3%,x,-32%,x,4%
Cc1nc2sc(-c3ccccc3)cc2c(=O)n1N,0.1µM*,0.67µM*,x,u,x,u
COc1cccc2cc(-c3nnc(Nc4ccccc4C)s3)c(=O)oc12,x,0.34µM*,x,x,x,x
CCOC(=O)c1sc2nccc(OC)c2c1N=CN(C)C,-6%,-1%,-2%,-4%,-3%,5%
CC(NC(=O)c1ccccc1)C(=O)OCC(=O)c1c(N)n(C)c(=O)n(C)c1=O (stereo not drawn),0%,7%,x,-2%,x,-2%
Cc1cc(C(=O)N/N=C/c2cccc([N+](=O)[O-])c2)c(C)n1-c1ccccc1,u,0.95µM*,10µM*,u,-2%,u
O=C(c1cn(CCOc2ccc(Cl)cc2)c2ccccc12)C1CCCCC1,x,1%,9%,x,x,x
Cc1cc(C(=O)N/N=C/c2ccc(Cl)c([N+](=O)[O-])c2)c(C)n1-c1ccc(F)cc1,-8%,-11%,-21%,-10%,-4%,u
Cn1c(=O)c(=O)n(C)c2cc(S(=O)(=O)N3CCN(c4ccccc4)CC3)ccc21,x,-1%,-4%,x,x,x
Cc1cc(C)c(S(=O)(=O)N2CCCOC2CNC(=O)C(=O)NCc2ccncc2)c(C)c1 (stereo not drawn),1%,-2%,-7%,-6%,-2%,0%
CC1CCC(NC(=O)c2ccc(CS(=O)(=O)c3ccc(Cl)cc3)o2)CC1 (stereo not drawn),x,2%,x,x,x,x
CSCCC(=O)N1CCC(n2nccc2NC(=O)c2ccc3c(c2)OCO3)CC1,2.8µM*,12µM*,x,4µM*,x,u
CN(C(=O)CSc1nnc(Cc2cccs2)n1C1CC1)C1CCS(=O)(=O)C1 (stereo not drawn),8%,2%,x,0%,x,-2%
CSc1ccc(/C=C/C(=O)c2ccc(NC(=O)Cc3ccccc3)cc2)cc1,0%,12µM*,-10%,4%,-1%,-4%
SMILES,NPC1 promoter act,FLuc counter,SMN2 splice up,Rab9 prom act,Luc counter,ELG1 genotox
Cc1ccc(-c2nc3ccccc3n2C)o1,1.6µM*,5.4µM*,11µM*,1.1µM*,7.9µM*,2.9µM*
COc1ccc(-c2nc(-c3ccccn3)no2)cc1,0.1µM*,0.095µM*,x,0.04µM*,0.89µM*,u
COc1cccc(/C=N/n2cnc3cc(C)c(C)cc32)c1OC,u,12µM*,x,20%,x,16%
CCSc1nsc(NC(=O)Nc2cccc(F)c2)n1,-7%,19µM*,x,-23%,x,-1%
COc1ccc(NC(=O)/C=C/c2cc(OC)c(OC)c(OC)c2)cn1,-4%,-1%,37%,6%,7%,-1%
CCC(NC(=S)NCc1ccc(F)cc1)c1ccccc1 (stereo not drawn),-2%,1%,x,4%,x,-20%
COc1ccccc1C(=O)NNC(=O)c1csc(N2CCOCC2)n1,7%,9.5µM*,x,-2%,x,-7%
O=C1N=C(N2CCCC2)S/C1=C\C=C\c1ccccc1,1.6µM*,0.85µM*,x,0.56µM*,x,1.6µM*
COC(=O)c1c(NC(=O)c2cccnc2Cl)sc(C(=O)N(C)C)c1C,-3%,-2%,2%,-2%,4%,15%
C#CCNC(=O)C1=C[C@H](C2CCCCC2)C[C@H](OCc2ccc(CO)cc2)O1,4%,-19%,x,8%,x,2%
CCCOc1ccc(OC(=O)c2cn(-c3ccc(OC)cc3)c(=O)c3ccccc23)cc1,x,-2%,x,x,x,x
O=C(COc1ccccc1Cl)c1ccc2c(c1)CCCC2,u,11µM*,14µM*,3.5µM*,-9%,u
COc1ccc(OC2CCN(S(=O)(=O)c3ccccc3)CC2)cc1,-1%,1%,x,1%,x,-3%
Cc1ccc(CSCCNC(=O)/C=C/c2ccccc2Cl)cc1,-3%,u,x,3%,-1%,2%
CCCCC(=O)N1CCN(c2nc3ccc(Cl)cc3s2)CC1,u,11µM*,x,29%,x,u
Cc1ccc(CNc2ccccc2C(=O)O)s1,3%,-5%,x,6%,x,2%
CCOc1ccccc1N1CCN(C(=O)c2ccccc2OCc2c(C)noc2C)CC1,0%,0%,x,-2%,x,-1%
C=CCOc1c(CNc2cccc(C(=O)O)c2)cccc1OC,u,15µM*,u,u,-2%,u
CCN(CC)c1ccc2c(C)c(-c3ccc(N)cc3)c(=O)oc2c1,23%,24µM*,u,24%,-3%,6%
Cc1ccc(OCC(=O)Nc2cccc3ccc(C)nc23)c(C)c1,x,0%,1%,x,x,x
CC(=O)NC(C)C(=O)OCC(=O)c1ccc(-c2ccccc2)cc1 (stereo not drawn),-3%,13µM*,7%,-4%,3%,11%

# Source: PubChem
